# Bioassay records from PubChem BioAssay.
# TPT1 inh: inhibitors of Candida albicans tRNA 2'-phosphotransferase TPT1; recombinant caTPT1, FP RNA substrate dephosphorylation; inhibition, % at 5 µM; hit rate 0.81% among 300,000;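 active = inhibition above the mean of all tested compounds plus 3 SD, set per screening campaign, cut at about 24% in these data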;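 note: plate controls were DMSO alone for no effect and ferristatin control at 100 nM for full effect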
# PHOSPHO1 block: blocks human PHOSPHO1 phosphatase activity. Q8TCT1. recombinant PHOSPHO1, absorbance phosphatase assay. inhibition, % at 13.3 µM. hit rate 1.1% among 290,000; in the data active = inhibition above about 60%
# Target sequence (Q8TCT1 whole entry, looked up): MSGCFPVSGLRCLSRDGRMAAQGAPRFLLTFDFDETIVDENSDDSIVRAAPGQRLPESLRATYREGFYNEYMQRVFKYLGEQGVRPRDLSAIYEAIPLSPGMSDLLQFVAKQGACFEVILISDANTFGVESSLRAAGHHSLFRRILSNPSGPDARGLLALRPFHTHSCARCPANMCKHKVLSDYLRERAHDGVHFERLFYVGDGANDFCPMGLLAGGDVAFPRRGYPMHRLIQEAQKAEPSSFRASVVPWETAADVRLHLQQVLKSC
# Rtt109 Vps75: blocks Candida albicans Rtt109/Vps75 acetyltransferase activity | inhibition, % at 34.9 µM | hit rate 0.16% among 330,000 | purified Rtt109/Vps75, ThioGlo CoA-SH fluorescence, 4 h;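 active = inhibition of at least 50% in every replicate; inconclusive = best replicate reaches 50% inhibition but some replicates fall short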
# Target sequence (Q5AAJ8 whole entry, looked up): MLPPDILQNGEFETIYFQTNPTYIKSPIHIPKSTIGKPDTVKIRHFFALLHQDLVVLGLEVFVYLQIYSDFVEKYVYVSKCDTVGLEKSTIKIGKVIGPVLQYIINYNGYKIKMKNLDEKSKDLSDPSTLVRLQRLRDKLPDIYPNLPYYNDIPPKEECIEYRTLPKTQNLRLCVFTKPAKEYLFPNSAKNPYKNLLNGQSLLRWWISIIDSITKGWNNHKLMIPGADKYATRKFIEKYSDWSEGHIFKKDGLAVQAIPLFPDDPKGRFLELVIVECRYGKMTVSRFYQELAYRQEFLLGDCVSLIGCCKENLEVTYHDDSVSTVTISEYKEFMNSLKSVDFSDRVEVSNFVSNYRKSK
# SKKanGAS inh: SKKanGAS growth inhibition | AID 1662 | inhibition, % at 7.5 µM | S. pyogenes SKKanGAS, kanamycin growth, BacTiter-Glo, 6 h | hit rate 1.3% among 300,000;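 active = mean replicate score, as percent of positive control median, at least 50; inconclusive = mean below 50 but one replicate at or above 50; inactive = mean and every replicate below 50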;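 note: strain carries kanamycin resistance gene driven by streptokinase promoter and grows in 40 µg/ml kanamycin; loss of luminescence reflects streptokinase promoter inhibition or plain growth inhibition; 0% = median of DMSO wells and 100% = positive control at its reference dose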
# WT yeast gro inh: growth inhibition of WT yeast, mitochondrial fusion screen; mitochondrial fusion phenotypic screen, WT strain; AID 1362; hit rate 2.1% among 190,000; inhibition, % at 10 µM; in the data active = inhibition above about 58%; tested in S. cerevisiae
# Platelet DG rel: platelet dense granule release activity | inhibition, %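 (compounds screened at 7.5 µM in platelet-rich plasma)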 | human platelet-rich plasma, SFLLRN dense granule ATP release, luminescence | hit rate 0.22% among 300,000;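 active = mean replicate score, as percent of positive control, at or above 50; inconclusive = mean below 50 but at least one replicate at or above 50; inactive = mean and every replicate below 50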
# Active calls of the source: *; ? = inconclusive; nt = no result given. Only some compounds are listed: those with a hit (about 3.9% of all), similar ones and a draw of the others.
SMILES,TPT1 inh,PHOSPHO1 block,Rtt109 Vps75,SKKanGAS inh,WT yeast gro inh,Platelet DG rel
CC(C)(C)n1nc2c(c1NC(=O)c1ccc(Br)cc1)CS(=O)C2 (centres undefined),-3,-2,1,-7,8,4
CC(=O)Nc1ncc(Cc2cccc(Cl)c2Cl)s1,1,15,-2,7,-3,1
O=C(Nc1cccc(Cl)c1N1CCCC1)c1ccc(Br)o1,-3,1,10,70*,68*,0
CCCCCC1CCC(c2n[nH]c(=S)n2C)CC1 (centres undefined),0,-13,0,6,65*,4
CN(C)S(=O)(=O)c1ccc(C(=O)Nc2nnc(-c3cccs3)o2)cc1,-1,-16,1,-2,5,-4
Cc1cccc(CSc2nc3c(c(-c4cccs4)c2C#N)CN(C)CC3)c1,-5,5,7,-4,12,-10
COc1ccc2c(c1)C1=C(CC2)C(c2ccc(C)cc2)NC(=S)N1 (centres undefined),-3,11,5,4,80*,2
COC(=O)c1ccc(CSc2nnc(C)s2)cc1,-4,32,-8,0,8,2
Cc1ccccc1-c1nnn(Cc2cccc(S(=O)(=O)N3CCOCC3)c2)n1,nt,nt,-6,nt,nt,nt
Nc1ccc2c(c1)C(=O)c1ccccc1C2=O,-6,nt,9,-8,nt,-9
CCNC(=O)Nc1nc2ccccc2s1,-2,-4,-11,11,-1,2
Cc1ncsc1C(=O)N1N=C2/C(=C/c3ccc(N4CCOCC4)cc3)CCCC2C1c1ccc(N2CCOCC2)cc1 (centres undefined),17,18,-6,31,12,-1
COc1cc2c(cc1OC)CN(CC(=O)Nc1ccc(C)c(C)c1)CC2,-4,9,-23,-6,nt,9
Cc1cccc(CSc2nc(N)c(C#N)c(-c3cccs3)c2C#N)c1,0,10,6,59*,57,-3
CN1C(=O)/C(=C/c2cc(N=Nc3ccccc3)ccc2O)SC1=S,1,18,-4,34,96*,4
C=CCNC(=O)/C(C#N)=C/c1ccc(C)o1,-1,24,-3,-7,-3,-4
COc1ccc(/C=C/c2ccc3cccc(O)c3n2)c(OC)c1OC,-1,24,11,105*,nt,3
O=C(O)c1ccc(NC2=C/C(=N/S(=O)(=O)c3ccccc3)c3ccccc3C2=O)cc1,nt,-23,23,nt,48,nt
N#CCCn1c(SCC(=O)NCc2ccco2)nc2ccccc21,2,30,10,5,9,-2
CC(C)OC(=O)c1cccnc1N1CCN(c2cccc(Cl)c2)CC1,0,39,1,60*,73*,-1
CCOc1ccc(/C=N/Nc2cc(N3CCOCC3)nc(C)n2)c(O)c1,2,34,9,65*,nt,1
CC(=O)NC(c1ccccc1)c1cc(Cl)c2cccnc2c1O (centres undefined),0,-39,2,79*,nt,14
Cc1ccnc(NC(=O)c2ccc3[nH]c(=O)c(=O)[nH]c3c2)c1,1,9,-3,-1,nt,-2
Cc1cc(C)c(C(=O)c2cccs2)c(C)c1,nt,nt,0,nt,nt,nt
C/C(=N\NC(=O)c1ccccc1)c1c(C)[nH]n(-c2ccccc2)c1=O,-1,9,1,19,nt,-12
SMILES,TPT1 inh,PHOSPHO1 block,Rtt109 Vps75,SKKanGAS inh,WT yeast gro inh,Platelet DG rel
Cc1cccc(C(=O)OCC(=O)N2CCCC2=O)c1O,nt,nt,4,nt,nt,nt
CC(=O)c1sc(NC(=O)CN2C(=O)C3CCCCC3C2=O)nc1-c1ccccc1 (centres undefined),nt,nt,5,nt,nt,nt
O=C(COc1ccc(F)cc1)N(Cc1cccc(Br)c1)C1CCS(=O)(=O)C1 (centres undefined),0,65*,3,-3,nt,8
COc1cccc(NC(=S)NN=C2CCCCCC2)c1,nt,32,-8,52*,47,1
O=C(Nc1nc(=S)ss1)c1ccc(Cl)cc1Cl,-1,34,-5,52*,2,1
Cc1ccc(C)c(S(=O)(=O)C(C#N)c2nc3ccccc3nc2N2CCOCC2)c1 (centres undefined),3,-23,nt,20,-5,4
CC(=O)c1ccc(N2CCN(CC(O)COC(c3ccccc3)c3ccccc3)CC2)cc1 (centres undefined),0,24,55*,-1,nt,0
Clc1ccc(-c2nsc(N3CCOCC3)n2)c(Cl)c1,-2,15,8,0,nt,4
Cc1nc(C(=O)N2CCc3c([nH]c4ccccc34)C2c2cc(F)ccc2F)cs1 (centres undefined),1,7,2,6,75*,0
CCCCN(C(=O)C(C)Oc1ccc(Br)cc1)c1c(N)n(CC(C)C)c(=O)[nH]c1=O (centres undefined),nt,nt,6,nt,nt,nt
COc1ccc(/C=C/C(=O)c2ccc([N+](=O)[O-])o2)cc1OC,1,nt,nt,67*,nt,1
CSc1nnc(C)c(/C=C/NOCc2ccc(Cl)cc2)n1,0,15,-6,-18,21,-2
CCN(CC)c1ccc(Nc2cc3n(c(=O)n2)CCc2cc(OC)c(OC)cc2-3)cc1,0,33,-1,18,nt,20
CC(C)C(OC(=O)c1nsc(Cl)c1Cl)C(=O)NCc1ccccc1 (centres undefined),-4,31,5,-8,nt,-2
CCN(CC)C(=O)NC1CCCCCCC1,1,60*,-20,1,9,-4
Cc1ccc(-c2cc(C(F)F)nc(N3CCC(C)CC3)n2)cc1,-3,7,-3,63*,17,10
Oc1ccc(/C=N/Nc2cc(N3CCCC3)nc(N3CCCC3)n2)cc1,-1,-50,2,-17,63*,-14
O=C(Nc1nc(-c2ccccn2)cs1)C1COc2ccccc2O1 (centres undefined),-3,46,10,nt,64,nt
Cn1nc(-c2ccccc2)c(CSc2ccccc2)c1Cl,-8,8,2,62*,nt,-1
S=c1[nH]nc(-c2ccco2)n1/N=C/C=C/c1ccccc1,-2,63*,3,-10,4,-10
CCC1C(c2ccccc2)=CCC(C(=O)O)C1C (centres undefined),nt,nt,-2,nt,nt,nt
COc1ccc(NC(=S)NNC(=O)C(C)n2nc(C)c([N+](=O)[O-])c2C)cc1 (centres undefined),-3,68*,14,4,-4,-4
CC(NC(=O)COc1ccccc1Cl)c1ccccc1 (centres undefined),0,24,2,1,nt,-8
O=C(Nc1cc(Cl)ccc1O)c1cc2n(n1)C(C(F)(F)F)CC(c1ccc3c(c1)OCO3)N2 (centres undefined),2,-21,8,101*,34,-6
Cc1cccc(/C=N/Nc2ccc3ccccc3n2)c1,4,-34,8,-17,64*,0
COc1ccc(C(=O)NC(=S)N2CC(C)OC(C)C2)cc1 (centres undefined),-2,-3,2,4,-3,1
C/C(=N/NC(=O)c1cc(-c2ccccc2)nc2c(Cl)cccc12)c1cccnc1,nt,41,5,90*,nt,2
CCN(CC)S(=O)(=O)c1ccc(N/N=C(\C)c2ccc(OC)cc2O)nc1,-1,44,10,82*,nt,-1
